Data on 17 compounds can be found in PubChem BioAssay.

Structures are written as SMILES. Values without a mark were called inactive. No rule for the calls is given here.

Pantothenate synthetase (Mycobacterium tuberculosis (strain ATCC 25618 / H37Rv)), sequence (P9WIL5 whole entry, looked up): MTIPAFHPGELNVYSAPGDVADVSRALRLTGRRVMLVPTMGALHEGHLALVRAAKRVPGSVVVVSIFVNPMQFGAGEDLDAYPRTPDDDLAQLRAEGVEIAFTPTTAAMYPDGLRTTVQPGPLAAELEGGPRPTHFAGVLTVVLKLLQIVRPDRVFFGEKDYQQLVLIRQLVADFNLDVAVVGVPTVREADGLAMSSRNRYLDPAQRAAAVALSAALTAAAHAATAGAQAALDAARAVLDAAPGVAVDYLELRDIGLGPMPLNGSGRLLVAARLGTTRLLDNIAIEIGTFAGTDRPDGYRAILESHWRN

The assay concerns the target Pantothenate synthetase (Mycobacterium tuberculosis (strain ATCC 25618 / H37Rv)) (UniProt P9WIL5). The assay can be described thus: Coupled enzyme confirmation of inhibitors against recombinant Mtb PanC (AID 375).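 Also: 0% = full reaction with vehicle and 100% = no enzyme background.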 The conditions noted are these: coupled enzyme assay; at 10 µM, active compounds read high.
Take `Cc1cc(NC(=O)CSc2nc(C3CCCCC3)nc3ccccc23)no1`: the inhibition (in general, the share of the control response that was lost under treatment) is 0%.

`O=C(Cn1ccc2ccccc2c1=O)NCCC(=O)N1CCN(C2CCCCC2)CC1`: the inhibition is 5%.

With `COCCOC(=O)C1=C(C)N=c2s/c(=C\c3cccs3)c(=O)n2C1c1cccs1` (configuration not stated), the inhibition was 1%.

Take `CCc1ccc(NC(=O)CS(=O)CC(=O)NCC2OCCc3ccccc32)cc1` (configuration not stated): the inhibition is 0%.

In the case of `O=S(=O)(c1ccc2ccccc2c1)N(CC(O)CN1CCOCC1)c1ccccc1` (configuration not stated), the inhibition is 0%.

With `Cn1cccc1Cc1nnc(SCC(=O)NCC2CCCO2)n1-c1ccc(F)cc1` (configuration not stated), the inhibition is 0%.

Regarding `CN(C)c1ccc(-c2nn3c(-c4ccc(Cl)cc4Cl)nnc3s2)cc1`, the inhibition was 9%.

In the case of `Cn1c(Cc2csc(N)n2)nnc1SCC(=O)NCc1ccccc1`, the inhibition was 3%.

For the compound `c1ccc(-c2noc(C34CC5CC(CC(C5)C3)C4)n2)nc1`, the inhibition was 6%.

On to `O=C1CC(c2ccc(S(=O)(=O)N3CCN(c4ccccc4)CC3)cc2)CN1` (configuration not stated), for which the inhibition is 0%.

Regarding `Cc1nc2sc3c(c2c(=O)o1)CCC3`, the inhibition is 2%.

For `CNCCC(Oc1ccc(C(F)(F)F)cc1)c1ccccc1` (configuration not stated), the inhibition is 4%.

For `Cc1nc2ccc(Br)cn2c1NC(C)(C)C`, the inhibition was 0%.

Turning to `Cc1ccc(NC(=O)c2ccc(NS(=O)(=O)c3c(C)noc3C)cc2)cc1C`, the inhibition was 0%.

With `Cn1c(=O)cc(OCC(=O)NCCCN2CCN(c3cccc(Cl)c3)CC2)c2ccccc21`, the inhibition is 0%.

For the compound `COc1cccc(C(=O)OCn2nnc3ccccc3c2=O)c1OC`, the inhibition was 0%.

With `Cc1ccc(OC(=O)NC2CCS(=O)(=O)C2)cc1C` (configuration not stated), the inhibition was 0%.
